From PubChem BioAssay
NS1 inh = qHTS Assay for Inhibitors of Influenza NS1 Protein Function | 270,000 tested, 0.4% active | AID 2326, 2010 | Potency, µM (highest dose often 46.1 µM), for the others: at the top dose activity, positive = more growth; calls by dose curve; also: potency is read from the fitted curve at half-maximal effect; actives are rising curves; nearly all actives have a fitted effect of over 50% in size
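Compounds were scored for reversing the slow growth caused by influenza A NS1 in S. cerevisiae, measured by optical density at 600 nm. Assay medium contained 2% galactose at pH 6.0; NS1-free yeast of the same strain were the positive control.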
Sm TGR block = qHTS Assay for the Inhibitors of Schistosoma Mansoni Peroxiredoxins; Schistosoma mansoni thioredoxin glutathione reductase (TGR), Q962Y6; purified TGR, DTNB reduction, TNB absorbance 405 nm; Potency, µM (titrated, usually from 114 µM), for the others: at the highest dose activity change, negative = inhibition, usual class: inhibitors; 360,000 tested, 3% active; AID 485364, 2010; also: potency is read from the fitted curve at half-maximal effect; % is scaled to controls: 0 for no effect and ±100 for the full control effect; nearly all actives have a fitted effect of over 60% in size
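First, TGR (20 nM dispensed) and NADPH were mixed with compound. Second, a 15 min room-temperature incubation followed. Third, further NADPH and then DTNB were added to start the reaction. Finally, TNB absorbance was monitored kinetically.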
Pf growth 96h = Primary qHTS for delayed death inhibitors of the malarial parasite plastid, 96 hour incubation. 320,000 tested, 6.9% active. P. falciparum luciferase reporter growth, 96 h. AID 504834, 2011. Potency, µM (top dose mostly 28.7 µM), for inactives: top-dose activity change, negative = inhibition, hits mostly inhibitors; also: potency is read from the fitted curve at half-maximal effect; % is scaled to controls: 0 for no effect and ±100 for the full control effect
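P. falciparum expressing integrated firefly luciferase grown in erythrocytes (2% hematocrit, 0.05% parasitemia final) with compounds for 96 hours at 37 C, 5% CO2. Growth inhibition read as loss of luminescence after adding luciferase detection reagent.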
CHX counter-1 = Cycloheximide Counterscreen for Small Molecule Inhibitors of Shiga Toxin. cell reporter, cycloheximide protein synthesis inhibition counterscreen. max response, %. 300,000 tested, 12% active. AID 2314, 2010; in the data active = max response mostly above about 13%, no sharp cut-off; inactive = mostly below about 14%; also: read at 38.3 µM for the half of the compounds with a filed dose; 0% is about no effect
Pf growth 48h = Primary qHTS for delayed death inhibitors of the malarial parasite plastid, 48 hour incubation. P. falciparum luciferase growth in erythrocytes, 48 h. Potency, µM (titrated, usually from 28.7 µM), for the others: top-dose activity change, negative = inhibition, usual class: inhibitors. 310,000 tested, 5.9% active; also: potency is read from the fitted curve at half-maximal effect; % is scaled to controls: 0 for no effect and ±100 for the full control effect
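Read-out is firefly luciferase luminescence from an integrated reporter in P. falciparum, so falling signal marks reduced parasite growth. Infected erythrocytes were at 2% hematocrit and 0.1% parasitemia (final) in Albumax-supplemented RPMI 1640.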
Shiga toxin inh = A qHTS for Small Molecule Inhibitors of Shiga Toxin; Vero cells, Shiga toxin protein synthesis inhibition reporter; inhibition, % at 38.7 µM; 290,000 tested, 9.2% active; AID 2315, 2010; in the data active = inhibition mostly above about 28%, no sharp cut-off; inactive = mostly below about 43%; also: 0% is about no effect
CHX counter-2 = Cycloheximide Counterscreen for Small Molecule Inhibitors of Shiga Toxin (Confirmatory); 510 tested, 3% active; shares compounds with Shiga toxin inh; Potency, µM (series often up to 38.3 µM), inactives show at the highest dose activity (activation), most hits filed as activators; Cycloheximide counterscreen, protein synthesis reporter, Shiga toxin assay; calls by dose curve; also: potency is read from the fitted curve at half-maximal effect; 0% is about no effect
Numbers without * were called inactive; ? = inconclusive; . = no result shown; + = active, no number; [ ] = remark or other dose. The list is not random: actives were taken first. Their share in the collection is about 21%. Unless noted, calls follow the shape of the dose curve; as a rule, active = well fitted curve in the direction sought with a large enough effect; inconclusive = small, poorly fitted or top-dose-only effect, or another doubt; inactive = no such curve, though single readings can be large; an effect the other way counts as inactive or inconclusive.

SMILES	NS1 inh	Sm TGR block	Pf growth 96h	CHX counter-1	Pf growth 48h	Shiga toxin inh	CHX counter-2
O=C(OCc1nc2ccccc2s1)c1cccc(N2C(=O)CCC2=O)c1	.	-2%	44%	7	3%	58*	2%
COc1cc(NC(=O)COC(=O)/C=C/c2ccc(Cl)cc2Cl)cc(OC)c1	5%	1%	0%	-2	6%	-2	.
COc1cc(/C=C(\C#N)c2nc3ccccc3[nH]2)cc(OC)c1O	-3%	.	-5%	9	?	64*	?
Cn1ncc(Cl)c1C(=O)Nc1ccc(Cl)cn1	1%	4%	27%	15	32%	45*	?
CCn1c(SCC(=O)NCc2ccco2)nc2c1c(=O)n(C)c(=O)n2C	-7%	-15%	-34%	-2	16%	68*	-1%
O=c1c(O)c(-c2cc(O)c(O)c(O)c2)oc2cc(O)ccc12	.	.	.	7	.	-4	.
O=C(c1cc2c(s1)-c1ccccc1OC2)N1CCN(c2ccccc2)CC1	-24%	5%	47%	5	.	62*	-2%
CCN(C(=O)c1cc2c(Cl)nc3ccc(C)cc3c2s1)c1cc(OC)ccc1OC	.	1%	.	.	.	.	.
COc1ccc2nc(NC(=O)c3nc(S(=O)(=O)Cc4ccc(C)cc4)ncc3Cl)sc2c1	.	6%	.	.	.	.	.
Cc1cc(F)ccc1NC(=O)c1csc2c1CCC(C)C2 (centres undefined)	.	-1%	.	.	.	.	.
CCSc1nnc(-c2ccc(S(=O)(=O)N3CCCC3)cc2)n1C	0%	-10%	-52%	9	?	67*	-1%
Cc1nnc(NC(=O)c2cc(S(=O)(=O)N3CCCCC3)ccc2Cl)s1	-1%	5%	?	-2	-17%	-27	.
CCC(C)C(NC(=O)[C@@H](NC(=O)c1ccccc1F)C(C)C)C(=O)OC (some centres undefined)	-4%	4%	?	11	.	-11	.
COc1ccc(-c2nnc3sc(-c4ccccc4OC)nn23)cc1	7%	0%	-9%	1	-11%	87*	-2%
CCCOP(=O)(OCCC)c1nc(-c2ccccc2)oc1NCc1ccccc1	-20%	-2%	3.7µM*	4	5.9µM*	20*	1%
COc1ccccc1Nc1nc2nonc2[nH]c1=O	-1%	-2%	-33%	11	6%	-4	.
Cc1cc(C)cc(-n2c(C)cc(/C=C3\C(=O)NC(=O)N(C)C3=O)c2C)c1	26%	-26%	66%	2	0%	-8	.
COc1ccccc1C(=O)CSc1nccn1C	9%	6%	20%	17	79%	22*	5%
COc1ccc(COCC(O)CN2CC(C)OC(C)C2)cc1OC (centres undefined)	16%	-12%	.	0	19%	-6	.
CSc1cccc(NC(=O)c2c(Cl)cnn2C)c1	-14%	-6%	19%	14	53%	33*	?
COC(=O)c1ccc(OC)c(Cn2c(=O)n(C)c(=O)c3ccccc32)c1	20%	-3%	-4%	1	-27%	.	.
Cc1cccn2cc(-c3cccc(S(=O)(=O)N4CC(C)OC(C)C4)c3)nc12 (centres undefined)	-43%	-1%	?	-1	-18%	28*	-1%
OC1C[N+]2(CCCCC2)C1	7%	-4%	42%	-2	?	30*	-2%
CCCCCOc1ccc(OC(=O)c2ccncc2)cc1	-9%	-26%	93%	-4	10%	9	.
O=C(O)c1ccc(SSc2ccc(C(=O)O)cn2)nc1	-6%	.	.	.	.	.	.
SMILES	NS1 inh	Sm TGR block	Pf growth 96h	CHX counter-1	Pf growth 48h	Shiga toxin inh	CHX counter-2
O=C(c1noc2c1CCCCC2)N1CCOCC1	2%	1%	31%	-2	22%	-16	.
CN(C)c1ccc(C(=O)NCc2ccc3c(c2)CCO3)cc1	-2%	-8%	46%	2	40%	55*	7%
Cc1ccc(C2(O)CN(c3ccccc3C)C3=[N+]2CCS3)cc1 (centres undefined)	-5%	1%	-1%	-3	?	48*	-1%
CC1CCN(C(=O)c2ccc3c(c2)N(Cc2ccccc2F)C(=O)c2ccccc2S3(=O)=O)CC1	.	4%	.	.	.	.	.
O=C(CSc1nnc(-c2ccccn2)n1Cc1ccco1)c1ccccc1	-20%	?	-20%	-2	-1%	9	.
O=C(NCc1ccccc1Cl)C1CCCN(S(=O)(=O)c2cccc3nsnc23)C1 (centres undefined)	?	1%	?	-2	.	-11	.
O=C(c1ccco1)N1CCN(C(=O)c2cc(-c3ccccn3)nc3ccc(Cl)cc23)CC1	-3%	7.9µM*	11%	5	?	32*	-1%
COc1cccc(N2CC(NC(=O)c3ccc(S(=O)(=O)N4CCOCC4)cc3)CC2=O)c1 (centres undefined)	.	-4%	.	.	.	.	.
O=C1NC(Cc2ccccc2)C(=O)N1Cc1cc([N+](=O)[O-])cc2c1OCOC2 (centres undefined)	.	1%	-14%	2	-6%	-4	.
S=C(Nc1ccccn1)NC1CCCCC1	-63%	-36%	?	16	?	-2	.
Cc1cnc(NC(=O)c2ccc(-c3nc4ccccc4s3)o2)s1	-12%	-6%	11%	11	0%	60*	?
O=c1cc(-c2cccc(F)c2)[nH]c2ccc(Cl)cc12	.	.	.	9	.	+	-2%
Cc1ccccc1-c1nc(CS(=O)(=O)CC(=O)NCc2ccco2)c(C)o1	0%	?	?	12	13%	-4	.
CC1CCc2sc(C(=O)NN)cc2C1 (centres undefined)	.	5%	32%	11	47%	36*	-3%
CC(=O)Nc1ccc(N2N=C(C)C(N=Nc3ccccc3)C2=O)cc1 (centres undefined)	-5%	-9%	26%	-2	15%	53*	?
Cc1cc(C(=O)COC(=O)c2cccn2C)c(C)n1Cc1ccco1	.	?	90%	10	172%	50*	0.71µM*
COc1ccc2[nH]c(-c3ccccc3)cc(=O)c2c1	.	.	.	17	.	+	?
COc1ccc(NC2=CC(c3ccccc3)N(c3ccc(OC)cc3)C2=O)cc1 (centres undefined)	7%	-35%	5%	5	-7%	65*	-2%
Cc1cc(=O)oc(C)c1C(=O)NC1CCCCCCC1	.	-4%	1%	-4	?	-5	.
